Rows were chosen to be rich in hits. Some 11% of all compounds tested hit in one or more screens of this group.
IMPase cell inh: cell-permeable inhibitors of inositol monophosphatase (IMPase). CHO-M1 cells, IP1 accumulation, HTRF TR-FRET ratio. inhibition (IP1 accumulation), % at 46.1 µM. P97697. 120,000 tested, under 10 active. AID 901; active = well fitted curve in the direction sought with a large enough effect in the signal ratio, not every such curve was filed as active; inconclusive = small, poorly fitted or top-dose-only effect, or a change in a side signal; inactive = no such curve, though single readings can be large or run the other way; the % refers to the signal ratio;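 note: cells stimulated with carbachol in lithium chloride buffer; plate controls were DMSO basal wells for no effect and reference inhibitor wells for full effect; higher means more IMPase inhibition seen as more IP1 and lower FRET ratio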
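CHO-M1, 2000 cells/well, cultured 16–30 h; cpd up to 46 uM; carbachol (50 uM solution, stimulation buffer w/ 50 mM LiCl, pH 7.4), 30 min 37C; IP-One TR-FRET, 10 min RT; Ex 320/Em 665, 620; Hill-fit AC50.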
PNC assembly inh: perinucleolar compartment assembly inhibition; activity change (PNC), negative = inhibition, % at 10 µM; PC3M PTB-GFP, PNC prevalence imaging, 16 h; hits give low values; 140,000 tested, 3.1% active; AID 2417;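 active = readout at or below -70, meaning at least 70% loss of cells showing the perinucleolar compartment, a nuclear body marking cancer cells; inconclusive = readout between -30 and a set limit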;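 note: plate controls were DMSO wells for no effect and camptothecin positive control wells for full effect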
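Compounds are pinned in duplicate onto adhered PC3M cells stably expressing GFP-tagged PTB and incubated 16 h at 37 C. Cells are then fixed, nuclei stained with Hoechst, and PNC-positive cells counted.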
ALDH1A1 inh: inhibitors of human aldehyde dehydrogenase 1A1. Purified ALDH1A1, NADH fluorescence, propionaldehyde substrate. Potency, µM (series often up to 75.3 µM), for inactives: top-dose activity, negative = inhibition, hits mostly inhibitors. 220,000 tested, 7.3% active;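 note: potency is the fitted concentration of half-maximal effect; plate controls were no enzyme wells and a reference inhibitor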
Target sequence (P00352 whole entry, looked up): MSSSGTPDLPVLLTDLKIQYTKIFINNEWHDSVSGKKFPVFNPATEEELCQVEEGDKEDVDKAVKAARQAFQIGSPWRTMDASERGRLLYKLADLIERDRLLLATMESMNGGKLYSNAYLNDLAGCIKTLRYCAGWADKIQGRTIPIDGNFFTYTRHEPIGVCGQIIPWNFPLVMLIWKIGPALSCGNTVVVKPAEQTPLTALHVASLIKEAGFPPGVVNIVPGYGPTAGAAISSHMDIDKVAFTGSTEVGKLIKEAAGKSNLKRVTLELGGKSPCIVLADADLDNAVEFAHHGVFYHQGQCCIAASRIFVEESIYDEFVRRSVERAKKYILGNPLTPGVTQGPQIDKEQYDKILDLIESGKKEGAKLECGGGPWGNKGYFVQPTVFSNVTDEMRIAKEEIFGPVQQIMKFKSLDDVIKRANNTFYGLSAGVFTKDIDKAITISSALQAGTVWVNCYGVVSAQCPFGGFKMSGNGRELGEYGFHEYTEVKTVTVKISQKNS
HPGD block: inhibitors of human 15-hydroxyprostaglandin dehydrogenase (HPGD); purified HPGD, NADH fluorescence kinetic, PGE2 substrate; Potency, µM, inactives show at the highest dose activity change, negative = inhibition, most hits filed as inhibitors; 150,000 tested, 4.3% active; AID 894; note: potency is the fitted concentration of half-maximal effect
Target sequence (P15428 whole entry, looked up): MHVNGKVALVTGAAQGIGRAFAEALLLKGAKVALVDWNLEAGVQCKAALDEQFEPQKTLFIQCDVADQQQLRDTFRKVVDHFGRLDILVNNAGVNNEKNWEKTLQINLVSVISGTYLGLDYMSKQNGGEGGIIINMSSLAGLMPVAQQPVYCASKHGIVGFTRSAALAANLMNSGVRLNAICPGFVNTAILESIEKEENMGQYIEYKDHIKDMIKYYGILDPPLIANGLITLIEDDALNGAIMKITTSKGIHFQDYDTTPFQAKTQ
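20 nM HPGD preincubated 15 min at room temperature with compound in 50 mM Tris-HCl pH 8, 0.01% Tween 20. Started with 1 mM NAD+ and 30 uM prostaglandin E2; NADH fluorescence (360/450 nm) read 5 times over 30-s intervals, last minus first.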
IMPase Li cell: IMPase inhibition in cells with lithium potentiation; CHO-M1 cells, IP1 TR-FRET (IP-One), carbachol + lithium; Potency, µM (titrated, usually from 59.4 µM), for inactives: at the highest dose activity, negative = IMPase inhibition, most hits filed as inhibitors; 210,000 tested, 0.35% active; active = well fitted inhibition curve with a large enough effect; inconclusive = small, poorly fitted or top-dose-only effect; inactive = no such curve, though single readings can be large or run the other way;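 note: IP1 builds up when IMPase is blocked and the TR-FRET signal falls; potency is the fitted concentration of half-maximal effect; plate controls were basal vehicle for no effect and high inhibitor control for full effect; nearly all actives have a fitted effect of over 50% in size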
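Readout is a homogeneous TR-FRET IP1 immunoassay (Ex 320, Em 665 and 620), where raised cytosolic IP1 lowers signal. Cells were CHO-M1 treated 30 min at 37C with test compounds plus a little lithium; AC50 values came from Hill-equation fitting.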
* marks the source's active call; other numbers are inactive results; u = inconclusive; x = not tested or not shown; [ ] = dose if it differs, or a comment. Unless noted, calls come from the whole dose curve; as a rule, active = well fitted inhibition curve with a large enough effect (not every such curve was filed as active); inconclusive = small, poorly fitted or top-dose-only effect, or another doubt; inactive = no such curve, though single readings can be large or run the other way. Unless noted, % is set by controls: 0 for no effect and ±100 for the full control effect.

SMILES	IMPase cell inh	PNC assembly inh	ALDH1A1 inh	HPGD block	IMPase Li cell
CCC(CC)C(=O)c1c[nH]c(C(=O)NCCCN2CCOCC2)c1	6	81	3%	0%	3%[38.3 µM]
O=[N+]([O-])c1cccc(/C=C2\CCC(/C=N/Nc3ccc4ccccc4n3)=C2N2CCOCC2)c1	x	3	u	-11%	-1%
COc1ccc(-c2cn3c(C)c(C(=O)Nc4cc(NC(C)=O)ccc4OC)sc3n2)cc1	u	-24	u	u	4.5µM*
CCCCNC(=S)NCc1ccc2[nH]c(C)cc2c1	x	-115*	-5%	-11%	12%
COc1cc(SC)ccc1C(=O)N1CCN(Cc2ccccc2)CC1	x	x	1%	x	18%
CCCCCCCCCCCCC/C=C/[C@@H](O)C(CO)NC(C)=O (stereo not given in full)	x	x	-1%	-6%	28%
COc1ccc(C2NC(=S)NC(C)=C2C(=O)Nc2ccccn2)cc1 (stereo not given)	x	x	14µM*	x	1%
Cc1cccc(NC(=S)NNC(=O)c2ccccc2OC(F)F)c1	-3	10	9.5µM*	-11%	22%[38.3 µM]
c1ccc(-n2nnnc2SCc2ccccn2)cc1	-5	25	u	-7%	21%[38.3 µM]
CCN1C(=O)[C@@H]2[C@H](C1=O)[C@@H]1C[C@H]3C(=O)N(CC)C(=O)[C@H]3[C@@H]3C1=C(C(=O)N1C(=O)O/C(=N\CC4CC4)[C@]31C)[C@@H]2C	x	x	7%	-6%	-2%
COc1cc(-c2nnc3sc(Cc4ccccc4)nn23)cc(OC)c1OC	10	22	22µM*	u	-8%[38.3 µM]
C(=C1/CCCC2=C1Nc1ncnn1C2c1ccccc1)/c1ccccc1 (stereo not given)	8	u	5%	25µM*	-17%[38.3 µM]
c1ccc(C2=NNC(=NCc3ccc4c(c3)OCO4)SC2)cc1	-3	u	25µM*	x	x
CCn1c(/N=C/c2ccccc2NS(=O)(=O)c2ccc(C)cc2)nc2ccccc21	-5	u	10%	-6%	-1%
Cc1cc(C)cc(O)c1	x	x	u	-9%	-14%
Cc1ccc(NC(=O)c2c(NC(=O)c3ccco3)sc3c2CCC(C(C)(C)C)C3)c(C)c1 (stereo not given)	-3	x	x	x	x
O=C(c1ccccc1)N(Cc1cccnc1)C1(C(=O)Nc2ccccc2)CCCCC1	x	-110*	1%	-17%	14%
O=c1cc(-c2ccccc2O)oc2c(O)c(O)ccc12	12	x	2.5µM*	10µM*	8%
CNC(=O)c1sc2nc(-c3ccc(OC)cc3)cn2c1C	2	45	-7%	-26%	-17%[38.3 µM]
CCC(C)NC(=O)CSC1=Nc2ccccc2C2=NC(c3ccccc3)C(=O)N12 (stereo not given)	-2	0	u	u	22%[38.3 µM]
O=C(CSc1nc(C2CC2)nc2sc3c(c12)CCCC3)NCc1ccco1	4	-26	6%	-9%	13%[38.3 µM]
COC(=O)C/C=C\[C@@H](C)[C@@H](/C=N\OC[C@@H]1O[C@H](c2ccccc2)C=C[C@@H]1Oc1ccc(OC)cc1)NS(=O)(=O)c1ccc(C)cc1	x	x	0%[13.5 µM]	x	x
O=C(/C=C/c1ccc(-c2ccccc2[N+](=O)[O-])o1)c1ccccc1	x	53	18µM*	-28%	7%
COc1cccc(Nc2ncc3nc(CCc4ccccc4)c(=O)n(C)c3n2)c1	x	x	u	x	-3%
O=C(COc1ccccc1)N1CCN(c2ccc([N+](=O)[O-])c(N3CCCCC3)c2)CC1	4	22	10µM*	-15%	5%[38.3 µM]
SMILES	IMPase cell inh	PNC assembly inh	ALDH1A1 inh	HPGD block	IMPase Li cell
CCC/C=C/C1C(=O)C2OC2C2(OCC(CC)(CC)CO2)C1CO (stereo not given)	x	x	6%[13.5 µM]	x	x
CCCN(C(=O)CSc1nnc(-c2ccoc2C)n1N)C1CCS(=O)(=O)C1 (stereo not given)	-1	u	20µM*	-20%	11%
O=C(COC(=O)Cn1cnc2ccccc21)NCCc1ccc(Cl)cc1	2	u	13µM*	-9%	19%[38.3 µM]
Cn1cnnc1SCC(=O)Nc1ccc2nc(SCc3ccccc3)sc2c1	7	-1	3.5µM*	u	1%[38.3 µM]
CCOc1ccc(S(=O)(=O)N2c3ccccc3CC2C)cc1 (stereo not given)	0	-103*	u	-16%	55%[38.3 µM]
CCCCC/C=C\C/C=C\C/C=C\C/C=C\CCCC(=O)C(F)(F)F	x	x	20µM*	-4%	18%
CC(C)(C)NC(=O)NC(=O)CN1CCN(c2ncc(C(F)(F)F)cc2Cl)CC1	-6	4	28µM*	-21%	36%[38.3 µM]
O=C(CN1CCCCCC1)N/N=C/c1ccc(Cl)c(Cl)c1	x	-6	-14%	-20%	-16%
O=S(=O)(Nc1cccnc1)c1ccc(Cl)c(C(F)(F)F)c1	-4	2	3%	-13%	-4%[38.3 µM]
Cc1cc(N=NC(=O)c2ccccc2)ccc1O	x	x	22µM*	x	18%
COc1ccc(-c2nc(C#N)c(NCCc3ccccc3)o2)cc1	12	-100*	u	u	12%
CN1CCN(C(=S)NCCc2ccccc2)CC1	-3	-82*	u	-8%	4%
COc1ccccc1CCNC(=O)c1cc(-c2ccccn2)nc2ccc(Br)cc12	x	x	4%	x	13µM*
CC[C@@](N)(C(=O)O)c1ccc(C(=O)O)cc1	-4	x	7%	0%	1%
O=C(Nc1ccccc1-c1ccccc1)c1cccc([N+](=O)[O-])c1	4	91	7.9µM*	-5%	25%[38.3 µM]
Cc1c(C(=O)O)oc2c1/C(=N\O)CC(C)(C)C2	x	-19	3%	-6%	3%
CC(=O)NNC(=S)NC(=O)c1cccc([N+](=O)[O-])c1	x	77	8.9µM*	28µM*	-2%
Cc1cc(Br)ccc1NC(=O)CN1C(=S)NC(C)(C)CC1C (stereo not given)	x	x	u	x	4%
Cc1ccc2[nH]c3nc(CCCn4ccnc4-c4ccccc4)nnc3c2c1	x	x	-11%[13.5 µM]	x	x
O=C(CO/N=C/c1ccccc1OC(F)F)NC1CCCCC1	x	35	-2%	25µM*	-4%
Cc1ccc(C)c(NC(=S)N2CCN(CCO)CC2)c1	x	-4	10%	0%	-7%
O=C(NC(NC(=S)Nc1ccccc1C(=O)O)C(Cl)(Cl)Cl)c1ccco1 (stereo not given)	x	u	u	u	-4%
CCc1ccccc1N/N=C(/C)c1c(O)cc(C)oc1=O	x	x	7.9µM*	x	7%
Cc1nnc(S(=O)(=O)c2ccc(N=Nc3c(N)nc(N)nc3N)cc2)s1	x	x	-1%[13.5 µM]	-2%	-3%
COc1ccc(-n2c(SCC(=O)NCc3ccco3)nc3c([nH]c4ccccc43)c2=O)cc1	5	-108*	11%	-16%	19%[38.3 µM]
O=C(COc1ccc2c(c1)CCC2)N1CCc2ccccc21	9	-81*	-11%	-10%	11%[38.3 µM]
COc1ccc(NC(=O)CC2C(=O)NCCN2C(=O)c2ccccc2)cc1 (stereo not given)	x	x	-8%	x	x
CCOC(=O)CCC(NC(=O)CCC(=O)NC(CCC(=O)OCC)C(=O)OCC)C(=O)OCC (stereo not given)	x	-134*	10%	-1%	-8%

Screening results: PubChem BioAssay, National Center for Advancing Translational Sciences (NCATS)
